AC50 and outcome data for 3 compounds are collected here from PubChem BioAssay (EPA / NIEHS).

Results filed as inconclusive are left out. The source made the active and inactive calls. The calls were made as follows: active = hit-call score of the fitted dose curve at least 0.9, where 1 is the maximum; inconclusive = response in the unintended direction; inactive = score below 0.9.

For orientation: AC50 means the concentration at which the activity in the assay is half-maximal.

In experiment [1] the target is human Caspase 10 (CASP10), CASP10 (gene 843) (UniProt Q92851). Briefly: NVS_ENZ_hCASP10: NovaScreen (NVS) Enzymatic Assay for human Caspase 10 (CASP10) (AID 2283133). An outline of the steps:
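Fluorescence-intensity enzyme read-out of E. coli-expressed CASP10 activity, 1 h after compound. Single-point duplicates at 25 uM preceded concentration-response testing (top 50 uM) of hits; inhibition expressed as signal loss versus DMSO.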

Experiment [2] deals with human Caspase 2 (CASP2), CASP2 (gene 835) (UniProt P42575). The experiment in a line: NVS_ENZ_hCASP2: NovaScreen (NVS) Enzymatic Assay for human Caspase 2 (CASP2) (AID 2283135). An outline of the steps: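 Single-point duplicate testing at 25 uM preceded concentration series topping at 50 uM. Activity of the recombinant E. coli-derived protease was followed by fluorescent substrate cleavage 1 h post-dosing, relative to DMSO.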
Sequence of human Caspase 2 (CASP2), CASP2 (gene 835) (P42575 whole entry, looked up): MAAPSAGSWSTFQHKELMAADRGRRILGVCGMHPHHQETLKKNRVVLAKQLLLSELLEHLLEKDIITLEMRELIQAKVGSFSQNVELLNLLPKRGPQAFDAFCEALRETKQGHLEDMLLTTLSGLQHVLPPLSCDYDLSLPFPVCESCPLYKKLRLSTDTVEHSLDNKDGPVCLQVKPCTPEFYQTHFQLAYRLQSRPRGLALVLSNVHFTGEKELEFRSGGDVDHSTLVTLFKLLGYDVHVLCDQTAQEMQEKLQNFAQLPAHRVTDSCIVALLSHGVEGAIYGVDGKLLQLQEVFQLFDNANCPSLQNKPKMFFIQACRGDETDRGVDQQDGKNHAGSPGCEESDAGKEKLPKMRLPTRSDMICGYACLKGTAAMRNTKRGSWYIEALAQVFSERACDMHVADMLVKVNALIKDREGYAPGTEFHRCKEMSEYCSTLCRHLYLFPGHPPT

Sequence of human Caspase 10 (CASP10), CASP10 (gene 843) (Q92851 whole entry, looked up): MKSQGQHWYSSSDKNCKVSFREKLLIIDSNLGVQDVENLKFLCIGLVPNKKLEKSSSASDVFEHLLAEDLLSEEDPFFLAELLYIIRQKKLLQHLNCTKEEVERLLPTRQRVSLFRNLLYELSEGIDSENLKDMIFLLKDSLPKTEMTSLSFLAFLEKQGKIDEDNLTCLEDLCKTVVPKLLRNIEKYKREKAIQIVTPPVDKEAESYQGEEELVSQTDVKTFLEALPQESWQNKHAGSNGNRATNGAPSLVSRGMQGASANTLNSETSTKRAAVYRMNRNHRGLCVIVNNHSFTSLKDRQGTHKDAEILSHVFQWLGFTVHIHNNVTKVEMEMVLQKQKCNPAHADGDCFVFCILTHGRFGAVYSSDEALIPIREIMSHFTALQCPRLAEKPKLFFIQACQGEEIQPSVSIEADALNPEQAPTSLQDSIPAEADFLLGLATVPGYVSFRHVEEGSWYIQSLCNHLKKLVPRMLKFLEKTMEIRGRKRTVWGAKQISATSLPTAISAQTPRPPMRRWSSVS

With `COC(=O)c1ccccc1S(=O)(=O)NC(=O)N(C)c1nc(C)nc(OC)n1`, the half-maximal activity concentration (AC50) in experiment [1] was 6.07 µM (active).

With `O=S(=O)(O)C(F)(F)C(F)(F)C(F)(F)C(F)(F)C(F)(F)C(F)(F)C(F)(F)C(F)(F)F`, the outcome in experiment [1] was inactive.

As for `C#CCN1C(=O)COc2cc(F)c(N3C(=O)C4=C(CCCC4)C3=O)cc21`, the result in experiment [2] was inactive.
